Results as given in the supplement of paper PMC7411054.
Counter-ions that a name gives are not always drawn. A number with no mark means an inactive call.

system: A549-TUBA1B-RELA; assay: phenotypically active (imaging signature differs from DMSO and reproducible) at any of 0.3-9 uM (binary (1 = active, 0 = inactive)); higher = active; conditions: treatment time: 24 h
Outline: (§1)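 After 24 h at 0.3, 1, 3 or 9 µM, with four wells per treatment, fifteen gene-edited A549, HepG2 and WPMY1 reporter lines carrying BFP, GFP and RFP/FusionRed were imaged live. Each well's live-cell features were expressed relative to solvent control wells. Deviation required ≥3 of 4 wells past the 95th percentile of control Euclidean distances, and reproducibility a median replicate Pearson correlation over the 95th percentile of non-replicates. Phenotypic activity rested on both.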

SMILES | phenotypically active
O=P(O)(O)C(O)(Cc1cccnc1)P(=O)(O)O [risedronate] | 0
O=C(CCc1ccc(O)cc1)c1c(O)cc(O)cc1O[C@@H]1O[C@H](CO)[C@@H](O)[C@H](O)[C@H]1O [Phloridzin] | 0
CC(C)NCCCC1(C(N)=O)c2ccccc2-c2ccccc21 [indecainide] | 0
COc1c2occc2cc2ccc(=O)oc12 [methoxsalen] | 0
CC(=O)N[C@@H](CC(=O)O)C(=O)N[C@@H](CCC(=O)O)C(=O)O [Spaglumic acid] | 0
OCC(CO)N[C@H]1C[C@](O)(CO)[C@@H](O)[C@H](O)[C@H]1O [Voglibose] | 0
CCOc1ccccc1OCCN[C@H](C)Cc1ccc(OC)c(S(N)(=O)=O)c1 [tamsulosin] | 0
O=C1NC(=O)/C(=C\c2cccc(C(F)(F)F)c2)S1 | 0
NS(=O)(=O)c1cc(Cl)c(Cl)c(S(N)(=O)=O)c1 [diclofenamide] | 0
CN1CCN2c3ncccc3Cc3ccccc3C2C1 (stereo not drawn) [Mirtazapine] | 0
O=C1N(c2ccccc2)c2ccccc2C1(Cc1ccncc1)Cc1ccncc1 [linopirdine] | 0
C[C@H]1[C@H](C)CC[C@]2(C(=O)O)CC[C@]3(C)C(=CC[C@@H]4[C@@]5(C)CC[C@H](O)C(C)(C)[C@@H]5CC[C@]43C)[C@H]12 [Ursolic acid] | 0
CCOC(=O)[C@H](CCc1ccccc1)N[C@@H](C)C(=O)N1Cc2ccccc2C[C@H]1C(=O)O [quinapril] | 0
CC1(C)CCC(C)(C)c2cc(C3(c4ccc(C(=O)O)cc4)OCCO3)ccc21 | 0
CCCCCCCCCN1C[C@H](O)[C@@H](O)[C@H](O)[C@H]1CO [N-Nonyldeoxynojirimycin] | 0
CC(=O)O[C@H]1C[C@@H]2CC[C@@H]3[C@H](CC[C@@]4(C)[C@H]3C[C@H]([N+]3(C)CCCCC3)[C@@H]4OC(C)=O)[C@@]2(C)C[C@@H]1N1CCCCC1 [vecuronium] | 0
O=C(O)c1cc(/N=N/c2ccc(O)c(C(=O)O)c2)ccc1O [olsalazine] | 0
CCOC(=O)[C@H](CCc1ccccc1)N[C@H]1CCc2ccccc2N(CC(=O)O)C1=O [benazepril] | 0
O=C(c1ccccc1)c1ccc2n1CCC2C(=O)O (stereo not drawn) [ketorolac] | 0
CN1C(=O)CC[C@H]1c1cccnc1 [(-)-Cotinine] | 0

SMILES | phenotypically active
CN1C(=O)OC(C)(C)C1=O [trimethadione] | 0
CCC(=C(CC)c1ccc(O)cc1)c1ccc(O)cc1 (stereo in doubt) [diethylstilbestrol] | 0
CCOc1cc(CC(=O)N[C@@H](CC(C)C)c2ccccc2N2CCCCC2)ccc1C(=O)O [repaglinide] | 0
O=C(Cn1ccnc1[N+](=O)[O-])NCc1ccccc1 [benznidazole] | 0
CCCc1nn(C)c2c(=O)[nH]c(-c3cc(S(=O)(=O)N4CCN(C)CC4)ccc3OCC)nc12 [Sildenafil citrate] | 0
CCN(CC)CC(=O)Nc1c(C)cccc1C [lidocaine] | 0
COc1ccc([C@@H]2Sc3ccccc3N(CCN(C)C)C(=O)[C@@H]2OC(C)=O)cc1 [diltiazem] | 0
COc1ccc(CCN(C)CCCN2CCc3cc(OC)c(OC)cc3CC2=O)cc1OC [zatebradine] | 0
CC(C)NCC(O)c1ccc(O)c(O)c1 (stereo not drawn) [Isoproterenol hydrochloride] | 0
O=C(O)c1ccc(O)c2ncccc12 | 0
NCCCC[C@H](N[C@@H](CCc1ccccc1)C(=O)O)C(=O)N1CCC[C@H]1C(=O)O [lisinopril] | 0
C#C[C@]1(O)CC[C@H]2[C@@H]3CCc4cc(OC5CCCC5)ccc4[C@H]3CC[C@@]21C [quinestrol] | 0
O=C(NCc1ccccn1)Nc1nnc(-c2ccco2)o1 | 0
O=C1c2ccccc2C(Cc2ccncc2)(Cc2ccncc2)c2ccccc21 | 0
CCOC(=O)C(C)(C)Oc1ccc(Cl)cc1 [Clofibrate] | 0
CC(C)(Sc1ccc(CCN(CCCCC2CCCCC2)C(=O)NC2CCCCC2)cc1)C(=O)O | 0
O=c1[nH]cnc2c1ncn2[C@H]1CC[C@@H](CO)O1 [Didanosine] | 0
CC(c1cc2ccccc2s1)N(O)C(N)=O (stereo not drawn) [zileuton] | 0
COc1ccc2[nH]c(S(=O)Cc3ncc(C)c(OC)c3C)nc2c1 (stereo not drawn) [omeprazole] | 0

system: HepG2-ACTB-RAB5A; assay: as above; conditions: treatment time: 24 h
Outline: as §1

SMILES | phenotypically active
O=P(O)(O)C(O)(Cc1cccnc1)P(=O)(O)O [risedronate] | 0
O=C(CCc1ccc(O)cc1)c1c(O)cc(O)cc1O[C@@H]1O[C@H](CO)[C@@H](O)[C@H](O)[C@H]1O [Phloridzin] | 0
CC(C)NCCCC1(C(N)=O)c2ccccc2-c2ccccc21 [indecainide] | 0
COc1c2occc2cc2ccc(=O)oc12 [methoxsalen] | 0
CC(=O)N[C@@H](CC(=O)O)C(=O)N[C@@H](CCC(=O)O)C(=O)O [Spaglumic acid] | 0
OCC(CO)N[C@H]1C[C@](O)(CO)[C@@H](O)[C@H](O)[C@H]1O [Voglibose] | 0
CCOc1ccccc1OCCN[C@H](C)Cc1ccc(OC)c(S(N)(=O)=O)c1 [tamsulosin] | 0
O=C1NC(=O)/C(=C\c2cccc(C(F)(F)F)c2)S1 | 0
NS(=O)(=O)c1cc(Cl)c(Cl)c(S(N)(=O)=O)c1 [diclofenamide] | 0
CN1CCN2c3ncccc3Cc3ccccc3C2C1 (stereo not drawn) [Mirtazapine] | 0
O=C1N(c2ccccc2)c2ccccc2C1(Cc1ccncc1)Cc1ccncc1 [linopirdine] | 0
C[C@H]1[C@H](C)CC[C@]2(C(=O)O)CC[C@]3(C)C(=CC[C@@H]4[C@@]5(C)CC[C@H](O)C(C)(C)[C@@H]5CC[C@]43C)[C@H]12 [Ursolic acid] | 0
CCOC(=O)[C@H](CCc1ccccc1)N[C@@H](C)C(=O)N1Cc2ccccc2C[C@H]1C(=O)O [quinapril] | 0
CC1(C)CCC(C)(C)c2cc(C3(c4ccc(C(=O)O)cc4)OCCO3)ccc21 | 0
CCCCCCCCCN1C[C@H](O)[C@@H](O)[C@H](O)[C@H]1CO [N-Nonyldeoxynojirimycin] | 0
CC(=O)O[C@H]1C[C@@H]2CC[C@@H]3[C@H](CC[C@@]4(C)[C@H]3C[C@H]([N+]3(C)CCCCC3)[C@@H]4OC(C)=O)[C@@]2(C)C[C@@H]1N1CCCCC1 [vecuronium] | 0
O=C(O)c1cc(/N=N/c2ccc(O)c(C(=O)O)c2)ccc1O [olsalazine] | 0
CCOC(=O)[C@H](CCc1ccccc1)N[C@H]1CCc2ccccc2N(CC(=O)O)C1=O [benazepril] | 0
O=C(c1ccccc1)c1ccc2n1CCC2C(=O)O (stereo not drawn) [ketorolac] | 0
CN1C(=O)CC[C@H]1c1cccnc1 [(-)-Cotinine] | 0

SMILES | phenotypically active
CN1C(=O)OC(C)(C)C1=O [trimethadione] | 0
CCC(=C(CC)c1ccc(O)cc1)c1ccc(O)cc1 (stereo in doubt) [diethylstilbestrol] | 0
CCOc1cc(CC(=O)N[C@@H](CC(C)C)c2ccccc2N2CCCCC2)ccc1C(=O)O [repaglinide] | 0
O=C(Cn1ccnc1[N+](=O)[O-])NCc1ccccc1 [benznidazole] | 0
CCCc1nn(C)c2c(=O)[nH]c(-c3cc(S(=O)(=O)N4CCN(C)CC4)ccc3OCC)nc12 [Sildenafil citrate] | 0
CCN(CC)CC(=O)Nc1c(C)cccc1C [lidocaine] | 0
COc1ccc([C@@H]2Sc3ccccc3N(CCN(C)C)C(=O)[C@@H]2OC(C)=O)cc1 [diltiazem] | 0
COc1ccc(CCN(C)CCCN2CCc3cc(OC)c(OC)cc3CC2=O)cc1OC [zatebradine] | 0
CC(C)NCC(O)c1ccc(O)c(O)c1 (stereo not drawn) [Isoproterenol hydrochloride] | 0
O=C(O)c1ccc(O)c2ncccc12 | 0
NCCCC[C@H](N[C@@H](CCc1ccccc1)C(=O)O)C(=O)N1CCC[C@H]1C(=O)O [lisinopril] | 0
C#C[C@]1(O)CC[C@H]2[C@@H]3CCc4cc(OC5CCCC5)ccc4[C@H]3CC[C@@]21C [quinestrol] | 0
O=C(NCc1ccccn1)Nc1nnc(-c2ccco2)o1 | 0
O=C1c2ccccc2C(Cc2ccncc2)(Cc2ccncc2)c2ccccc21 | 0
CCOC(=O)C(C)(C)Oc1ccc(Cl)cc1 [Clofibrate] | 0
CC(C)(Sc1ccc(CCN(CCCCC2CCCCC2)C(=O)NC2CCCCC2)cc1)C(=O)O | 0
O=c1[nH]cnc2c1ncn2[C@H]1CC[C@@H](CO)O1 [Didanosine] | 0
CC(c1cc2ccccc2s1)N(O)C(N)=O (stereo not drawn) [zileuton] | 0
COc1ccc2[nH]c(S(=O)Cc3ncc(C)c(OC)c3C)nc2c1 (stereo not drawn) [omeprazole] | 0
